# Cardiac RTF inh: cardiac RTF calcium sensitivity inhibitors, primary screen, biochemical, IANBD-TnC fluorescence, EC70 calcium; Troponin I, cardiac muscle (Homo sapiens) + Troponin T, cardiac muscle (Homo sapiens) + …; IANBD-labeled cardiac RTF, Ca2+ fluorescence; inhibition, % at 7.15 µM; 0.12% of 340,000 active;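 active = inhibition above the mean inhibition of all tested compounds plus 3 SD, cut at about 17% in these data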;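 also: assay run at fixed EC70 calcium of 1.6 mM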
# IDE cell activ: human IDE activators in live cells, primary screen, fluorescence polarization, HEK cells, FAbeta-B substrate. FAbeta-B cleavage; 0% vehicle, 100% cell-free pure enzyme wells. activation, % at 5.96 µM. 0.073% of 340,000 active;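 active = activation above the mean of all tested compounds plus 3 SD, set per screening campaign, cut at about 17% in these data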
# IDE inh: human IDE inhibitors in live cells, primary screen, fluorescence polarization, HEK cells, FAbetaB substrate; Insulin-degrading enzyme (Homo sapiens), P14735; FAbetaB cleavage; 0.41% of 320,000 active; inhibition, % at 5.59 µM;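 active = percent inhibition above the average of all tested compounds plus 3 SD, set per screening campaign, cut at about 16% in these data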;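 also: IDE supplied by intact live HEK cells; FP after avidin binding of uncleaved biotin substrate so inhibition keeps polarization high; 0% = DMSO wells and 100% = 60 µM reference IDE inhibitor Ii1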
# CRFR2-BP ag: agonists of CRF-BP/CRF-R2 complex, primary screen, cell-based, HEK293, calcium dye fluorescence, uHTS; CRF-binding protein / CRF receptor 2 complex (human); activation, % at 13.2 µM; AID 588473, 2011; 0.46% of 350,000 active; calcium dye fluorescence (FLIPR); percent of saturating CRF peptide response;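 active = activation of at least 50%, plus an integration ratio under a set limit after plate pattern correction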;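 also: plate controls were neutral control wells without compound for no effect and CRF at EC100 for full effect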
# TPT1 inhibitor: Candida albicans TPT1 enzyme inhibitors, primary screen, biochemical, fluorescence polarization. 0.81% of 300,000 active. inhibition, % at 5 µM. recombinant caTPT1, FP RNA substrate dephosphorylation. tRNA 2'-phosphotransferase TPT1 (Candida albicans SC5314);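 active = inhibition above the mean of all tested compounds plus 3 SD, set per screening campaign, cut at about 24% in these data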;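 also: plate controls were DMSO alone for no effect and ferristatin control at 100 nM for full effect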
# RTF Ca sens act: cardiac RTF calcium sensitivity activators, primary screen, biochemical, IANBD-TnC fluorescence, EC20 calcium. IANBD-labeled TnC RTF fluorescence at EC20 calcium; 0% EC20 calcium, 100% full calcium. activation, % at 7.2 µM. 0.24% of 340,000 active. AID 493008, 2010;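 active = activation above the mean over all tested compounds plus 3 SD, cut at about 30% in these data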;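 also: rise in fluorescence read as greater calcium sensitivity of cardiac thin filaments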
# caTPT1 confirm: Candida albicans TPT1 inhibitors, confirmation, biochemical, fluorescence polarization, triplicate. shares compounds with TPT1 inhibitor. recombinant caTPT1, RNase T1 coupled. inhibition, % at 5 µM. 74% of 2,400 active. AID 2149, 2009;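 active = inhibition above the primary screen limit, the mean inhibition of all tested compounds plus 3 SD, cut at about 25% in these data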
# RNase T1 counter: RNase T1 inhibitors, counter-screen for TPT1 inhibitor project, biochemical, fluorescence polarization; shares compounds with TPT1 inhibitor; RNase T1 cleavage, 1536-well; inhibition, % at 5 µM; 83% of 2,400 active; AID 2153, 2009;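 active = inhibition above the solvent-only control well mean plus 3 SD, limit set per screening run, cut at about 23% in these data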;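 also: plate controls were DMSO wells with enzyme for no effect and wells without RNase T1 for full effect; inhibitors block cleavage so intact labeled substrate keeps polarization high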
# Target sequence (P00651 whole entry, looked up): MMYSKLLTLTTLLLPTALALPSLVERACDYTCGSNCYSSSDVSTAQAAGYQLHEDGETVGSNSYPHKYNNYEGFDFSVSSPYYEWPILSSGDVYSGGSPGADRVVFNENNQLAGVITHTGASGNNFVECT
# IDE inh confirm: human IDE inhibitors in live cells, confirmation, fluorescence polarization, HEK cells, FAbetaB substrate; 51% of 1,200 active; AID 435028, 2010; inhibition, % at 5.59 µM; FAbetaB cleavage; shares compounds with IDE inh;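 active = mean inhibition across triplicate wells above the cutoff set by the earlier primary insulin-degrading enzyme screen, cut at about 16% in these data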;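 also: 0% = DMSO wells and 100% = 60 µM reference IDE inhibitor Ii1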
# HEK293 tox: cytotoxicity in HEK cells, cytotoxicity control for IDE inhibitor project, cell-based, luminescence; HEK293 cytotoxicity, ATP luminescence; inhibition, % at 5.59 µM; 28% of 1,200 active; AID 449730, 2010; shares compounds with IDE inh; in the data active = inhibition above about 22%;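 also: 0% = vehicle wells and 100% = reference cytotoxic drug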
# The depositor's hits bear a star; · = no result given. Sampled rows, rich in hits. Any-hit rate of the full collection: about 1.5%.
SMILES,Cardiac RTF inh,IDE cell activ,IDE inh,CRFR2-BP ag,TPT1 inhibitor,RTF Ca sens act,caTPT1 confirm,RNase T1 counter,IDE inh confirm,HEK293 tox
CCN(CC)c1ccc2cc(C(C)=O)c(=O)oc2c1,-185.7,-36.9,35.3*,361.5*,130.8*,152.7*,109.0*,108.8*,17.9*,9.8
Cc1oc(C)c2c(=O)ccc3c(c12)OC(N)=C(C#N)C3c1ccccc1Cl (stereo not given),-25.6,-75.6,30.5*,16.0,28.9*,13.3,47.8*,56.0*,25.9*,13.7
CC(C)(C)c1ccc(C2=CC(c3ccccc3F)n3ncnc3N2)cc1 (stereo not given),-1.8,1.5,-1.8,16.3,0.2,-0.3,·,·,·,·
CCC(=O)N1c2ccc(S(=O)(=O)N3CCN(c4ccc([N+](=O)[O-])cc4)CC3)cc2CC1C (stereo not given),-8.8,-0.6,5.8,-2.4,-1.3,-1.9,·,·,·,·
COc1cc(/C=C(\C#N)c2nc3ccccc3n2C)cc(OC)c1O,-15.8,-175.0,165.6*,51.8*,82.7*,6.7,100.6*,101.2*,26.3*,2.0
CC(=O)Nc1ccc(OCc2cn(CC(=O)c3ccc(O)cc3)nn2)cc1,·,·,·,0.1,·,·,·,·,·,·
CC(=Nc1ccc(C)cc1)c1sc2ccccc2c1O,-18.4,-45.9,25.1*,32.7,73.8*,-11.8,75.3*,87.0*,44.5*,18.8
O=C(CSc1nn(-c2ccc(Cl)cc2)c(=S)s1)NCC1CCCO1 (stereo not given),-1.6,1.8,2.4,-0.3,1.8,2.5,·,·,·,·
O=C1NC(=S)N(C(=O)c2ccc(F)cc2)/C1=C/c1ccccc1,-10.1,-24.1,27.7*,33.0,109.5*,4.5,108.5*,115.5*,31.9*,12.9
O=[N+]([O-])c1ccc(C2OCCO2)cc1CS(=O)(=O)c1ccccc1,-8.4,3.0,1.9,-1.4,2.7,-6.2,·,·,·,·
CCN1C(=O)/C(=C/C=C2\N(CC)c3cc(S(=O)(=O)N(C)C)ccc3N2c2ccccc2)SC1=S,-176.3,-36.5,18.1*,73.1*,135.7*,166.2*,94.1*,93.7*,73.9*,32.1*
COc1ccc(NC(=O)N(C)C[C@H]2Oc3ccc(NS(=O)(=O)c4ccccc4)cc3C(=O)N([C@H](C)CO)C[C@@H]2C)cc1,-0.6,3.0,·,1.2,·,-14.0,·,·,·,·
CN(C)c1ccc2c(c1)OC(N)=C(C#N)C2c1cccc(F)c1 (stereo not given),-121.0,-43.0,27.8*,79.2*,78.2*,72.8*,61.9*,69.8*,16.3*,71.8*
CN(C)S(=O)(=O)N1CCN(c2ccnc3cc(Cl)ccc23)CC1,-2.0,-19.1,11.2,0.7,-1.1,-4.2,·,·,·,·
O=C(NCC1CCCO1)C(c1cccs1)N(Cc1ccccc1Cl)C(=O)c1ccc(-c2ccccc2)[nH]1 (stereo not given),14.0,4.2,4.1,-1.4,1.1,4.9,·,·,·,·
Cc1ccc2nc(/C(C#N)=C\c3cc(O)ccc3[N+](=O)[O-])[nH]c2c1,0.0,6.0,-0.5,6.9,10.1,-0.3,·,·,·,·
CCC(C)c1ccc(C(C)NC(=S)NCc2ccc(F)cc2)cc1 (stereo not given),5.6,6.5,0.2,15.6,-0.9,-2.9,·,·,·,·
CC1Cc2cc(/C=C3/SC(=S)NC3=O)ccc2O1 (stereo not given),-5.2,7.4,3.9,-2.7,0.3,0.8,·,·,·,·
CN(C)S(=O)(=O)c1ccc2c(c1)/C(=C/c1cc3c([nH]1)CCCC3)C(=O)N2,-58.8,-89.9,45.4*,122.1*,153.1*,61.2*,154.9*,145.0*,105.1*,15.3
Cc1ccc(C(=O)N/N=C/c2c(O)ccc3ccccc23)cn1,15.6,-67.6,64.2*,30.7,83.5*,-32.4,92.7*,95.7*,104.7*,95.5*
C[C@@H]1CN([C@H](C)CO)C(=O)CCCn2nncc2CO[C@@H]1CN(C)C(=O)NC1CCCCC1,·,·,·,-0.9,·,·,·,·,·,·
CCN(CC)C(=O)c1ccc(/C=C/c2c[nH]c3ccccc23)[n+](C)c1,-142.9,-23.4,22.0*,53.6*,102.6*,140.0*,109.8*,111.7*,21.1*,16.3
O=C(N/N=C/c1c(O)ccc2ccccc12)c1cccnc1,-15.4,-36.5,62.9*,22.4,63.7*,2.3,99.2*,98.4*,64.1*,75.8*
CCN(CC)c1ccc2cc(C=O)c(=O)oc2c1,-425.2,-68.9,90.5*,308.9,120.7*,424.9*,101.8*,100.8*,67.3*,12.2
C=CCOC(=O)C1=C(C)OC(N)=C(C#N)C1c1ccoc1 (stereo not given),-4.7,-18.3,44.8*,19.6,62.4*,3.5,59.0*,73.8*,40.0*,5.2
SMILES,Cardiac RTF inh,IDE cell activ,IDE inh,CRFR2-BP ag,TPT1 inhibitor,RTF Ca sens act,caTPT1 confirm,RNase T1 counter,IDE inh confirm,HEK293 tox
CN1CC=C2C(C#N)=C(N)C(C#N)(C#N)C(c3cccc(Cl)c3Cl)C2C1 (stereo not given),-31.2,-1.7,7.9,34.6,-18.2,12.7,·,·,·,·
Cc1occc1C(=O)N/N=C/c1c(O)ccc2ccccc12,-6.4,1.6,1.6,0.6,2.0,-6.5,·,·,·,·
CC(=O)NC(CC(C)C)C(=O)O (stereo not given),1.4,-0.5,·,0.2,·,1.5,·,·,·,·
COc1cc(/C=C2\SC(N)=NC2=O)cc(Cl)c1O,-15.0,-42.0,25.6*,6.7,43.3*,3.7,60.2*,70.9*,46.6*,12.2
CSC1=NSC2=NC(=O)/C(=C/c3coc4ccc(O)cc4c3=O)C(=N)N12,-222.9,-49.0,29.9*,79.3*,69.7*,177.3*,116.5*,112.7*,36.9*,8.4
CC(=O)c1sc(N/N=C\c2cccc(Br)c2)nc1C,-6.6,-76.3,40.0*,18.6,67.3*,12.7,77.7*,80.6*,105.5*,14.7
COc1ccc(-c2cn3c(C)c(C(=O)Nc4cccc(C)n4)sc3n2)cc1,-1.2,-0.8,0.7,1.8,7.2,0.2,·,·,·,·

# From PubChem BioAssay
